# Measurements: PubChem BioAssay (NCATS)
# Inconclusive results are not listed. Unmarked numbers belong to inactive results. Active and inactive are the calls of the source. Calls follow the shape of the full dose curve.
# Test: Primary qHTS for Vero E6 cytotoxicity: counterscreen for inhibitors of SARS-S pseudo-typed particle cell entry (AID 1479150)
# Details: cell viability; series mostly up to 57.1 µM; activity change, negative = cytotoxicity: at the top concentration
# % is scaled to controls: 0 for no effect and ±100 for the full control effect.
SMILES,outcome,"activity change, negative = cytotoxicity"
CCCCCCCCCCCC(=O)[O][Sn]([CH2]CCC)([CH2]CCC)[O]C(=O)CCCCCCCCCCC,inactive,–
CC1(C)S[C@@H]2[C@H](NC(=O)C(c3ccccc3)S(=O)(=O)O)C(=O)N2[C@H]1C(=O)O (stereo partly drawn),–,-2.14%
CCOCCn1c(C2CCN(CCc3ccc(C(C)(C)C(=O)O)cc3)CC2)nc2ccccc21,–,1.23%
CC(=O)OC(C)OC(=O)C(C)c1ccc(-c2ccccc2)c(F)c1 (stereo not drawn),inactive,–
Cc1ccc(C(C)C)cc2c(C)ccc1-2,–,3.39%
Oc1ccccc1,inactive,–
CC(=O)Oc1cc(C(C)C)c(OCCN(C)C)cc1C,–,1.63%
CC(C)Cc1ccc(CC(=O)O)cc1,inactive,–
O=C(NC(Cc1cc(=O)[nH]c2ccccc12)C(=O)O)c1ccc(Cl)cc1 (stereo not drawn),inactive,–
NCCCC[C@H](N[C@@H](CCc1ccccc1)C(=O)O)C(=O)N1CCC[C@H]1C(=O)O,–,2.49%
C/C=C1\[C@H]2C=C(C)C[C@]1(N)c1ccc(=O)[nH]c1C2,–,-1.74%
CNC[C@H](O)c1cccc(O)c1,–,4.41%
C[C@@H]1CN(c2c(F)c(F)c3c(=O)c(C(=O)O)cn(C4CC4)c3c2F)C[C@H](C)N1,inactive [at 26.4 µM],–
Cc1ccc(C(=O)C(C)CN2CCCCC2)cc1 (stereo not drawn),inactive,–
CC(C)(C)NC[C@H](O)COc1cccc2c1CCCC2=O,inactive,–
CCn1cc(C(=O)O)c(=O)c2cnc(N3CCNCC3)nc21,–,4.18%
CCCCC(CC)CN1CN(CC(CC)CCCC)CC(C)(N)C1 (stereo not drawn),–,-5.23%
Cc1ccc(-c2ncc(Cl)cc2-c2ccc(S(C)(=O)=O)cc2)cn1,inactive,–
OCc1ccc(Cl)cc1Cl,–,0.0279%

SMILES,outcome,"activity change, negative = cytotoxicity"
CC[C@H](C)C(=O)O[C@H]1C[C@H](O)C=C2C=C[C@H](C)[C@H](CC[C@@H](O)C[C@@H](O)CC(=O)O)[C@H]21,–,4.27%
CCCCCCCCCCOc1cc2c(=O)c(C(=O)OCC)c[nH]c2cc1OCC,–,1.57% [at 5.34 µM]
COc1cc(C(=O)NS(=O)(=O)c2ccccc2C)ccc1Cc1cn(C)c2ccc(NC(=O)OC3CCCC3)cc12,–,0.681%
O=C(OCC1(COC(=O)c2cccnc2)CCCC(COC(=O)c2cccnc2)(COC(=O)c2cccnc2)C1O)c1cccnc1,inactive,–
COc1ccc(C(=O)NCc2ccc(OCCN(C)C)cc2)cc1OC,–,-5.74%
CO/N=C(/C(=O)N[C@@H]1C(=O)N2C(C(=O)OCOC(=O)C(C)(C)C)=C(C)CS[C@H]12)c1csc(N)n1,inactive,–
N#CSCC(=O)O,inactive,–
C[N+](C)(C)CCCCCC[N+](C)(C)C,inactive,–
c1ccc2c(c1)CCCC2C1=NCCN1 (stereo not drawn),inactive,–
Cc1cc(O)cc2c1O[C@](C)(CCC[C@H](C)CCC[C@H](C)CCCC(C)C)CC2,–,-6.8%
CCCCCN(CCCOC)C(=O)C(CCC(=O)O)NC(=O)c1ccc(Cl)c(Cl)c1 (stereo not drawn),–,-7.67%
C[C@H]1O[C@@H](n2cc(F)c(=O)[nH]c2=O)[C@H](O)[C@@H]1O,inactive,–
C[N+]1(C)[C@@H]2CC(OC(=O)[C@H](CO)c3ccccc3)C[C@H]1[C@@H]1O[C@@H]12 (stereo partly drawn),inactive,–
NS(=O)(=O)c1cc(Cl)c(Cl)c(S(N)(=O)=O)c1,inactive,–
NC[C@H]1O[C@H](O[C@H]2[C@H](O)[C@@H](O[C@H]3O[C@H](CO)[C@@H](O)[C@H](N)[C@H]3O)[C@H](N)C[C@@H]2N)[C@H](O)[C@@H](O)[C@@H]1O,inactive [at 5.34 µM],–
O=c1c(-c2ccc(O)cc2)coc2cc(O)cc(O)c12,–,-16.4%
CC(=O)N(CC(O)CO)c1c(I)c(C(=O)NCC(O)CO)c(I)c(C(=O)NCC(O)CO)c1I (stereo not drawn),–,-0.545%
NC(CS)C(=O)O (stereo not drawn),–,0.751%
NC1CCN(c2nc3c(cc2F)c(=O)c(C(=O)O)cn3-c2ccc(F)cc2F)C1 (stereo not drawn),inactive,–
